# YopH inh – YopH (Yersinia) phosphatase inhibition. fluorescence Ex485/Em525. inhibition, % (no concentration beside the values). 140,000 tested, 0.16% active. AID 898; in the data active = inhibition above about 50%
# RmlCD inh 1536 – inhibitors of Mycobacterium tuberculosis RmlC and RmlD coupled enzymes; P9WH09+P9WH11; RmlC+RmlD coupled enzyme assay, percent inhibition; primary screen in compound mixtures; AID 1533; inhibition, % at 3.6 µM; 160,000 tested, 0.03% active; in the data active = inhibition mostly above about 34%, no sharp cut-off
# Target sequence (P9WH09 whole entry, looked up): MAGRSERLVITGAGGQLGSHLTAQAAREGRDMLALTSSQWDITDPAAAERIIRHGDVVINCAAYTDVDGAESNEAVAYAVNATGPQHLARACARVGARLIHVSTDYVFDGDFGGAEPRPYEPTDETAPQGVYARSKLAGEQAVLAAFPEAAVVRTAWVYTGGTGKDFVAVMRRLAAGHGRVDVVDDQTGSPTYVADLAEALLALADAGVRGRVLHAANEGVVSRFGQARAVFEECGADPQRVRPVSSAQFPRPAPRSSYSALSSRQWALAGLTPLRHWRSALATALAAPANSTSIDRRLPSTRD
# Target sequence (P9WH11 whole entry, looked up): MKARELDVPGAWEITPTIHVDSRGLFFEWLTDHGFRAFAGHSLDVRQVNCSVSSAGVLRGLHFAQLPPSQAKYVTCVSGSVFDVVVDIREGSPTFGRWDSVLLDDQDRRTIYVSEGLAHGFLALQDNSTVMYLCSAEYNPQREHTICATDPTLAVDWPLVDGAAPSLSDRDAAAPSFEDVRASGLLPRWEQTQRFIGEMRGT
# * = called active by the depositor; / = no result given. This excerpt belongs to a sample that is enriched for hits.
SMILES,YopH inh,RmlCD inh 1536
CCOc1ccc(-c2nnc3ccc(SCC(=O)Nc4nc5ccc(C)cc5s4)nn23)cc1,-7,8
CCC(C)C(NS(=O)(=O)c1ccc(C)cc1)C(=O)Oc1ccc2c3c(c(=O)oc2c1)CCC3 (stereo not drawn),-34,/
CSc1nn(-c2ccc(C(=O)OCC(=O)NC(=O)NC(C)C)cc2)c(=S)s1,-32,1
Cc1ccc(NC(=O)CC2S/C(=N/c3nccs3)N(C)C2=O)c(C)c1 (stereo not drawn),-17,14
O=c1[nH]c(-c2ccccn2)cc2ccccc12,-32,-6
Cc1cc(C)c2c(=O)[nH]c(SCC(=O)c3ccc(C)c(C)c3)nc2n1,/,2
Cc1ccc(S(=O)(=O)/N=C2/C=C(Sc3ncn[nH]3)C(=O)c3ccccc32)cc1,100*,/
O=C(CCSCCC(=O)Nc1c(F)c(F)c(F)c(F)c1F)Nc1c(F)c(F)c(F)c(F)c1F,/,6
O=c1[nH]c(Nc2ccccc2)cc2ccccc12,101*,-5
CNc1nc(SC)nc2ccsc12,-45,-3
N#Cc1ccccc1Cn1cc(C#N)c2ccccc21,51*,/
Cc1ccc(CN(C)C(=O)c2ccc3c(c2)NC(=O)CS3)o1,/,-11
Cc1ccc(S(=O)(=O)Nc2ccc(O)c(Sc3ncn[nH]3)c2)cc1,/,-11
OCC(CO)(CO)N=Cc1c(O)ccc2ccccc12,-39,-6
COc1ccc(-c2cc(=NCCC(=O)O)c3cc(C)ccc3o2)cc1,/,32*
CCOc1ccccc1NC(=O)N1CCC(C(=O)c2ccc(F)cc2)CC1,-18,-4
CC(C)(C)C(=O)[C@@H]1[C@@H]2C(=O)N(c3ccc4c(c3)OCCO4)C(=O)[C@@H]2C2c3ccccc3C=CN21 (stereo partly drawn),5,/
O=C(O)CCN1Cc2ccccc2C1=O,-1,4
CN1CCN(NC(=O)c2ccc(F)cc2)CC1,-7,-5
COC(=O)CCC(=O)Oc1ccc(OC(=O)CCC(=O)OC)cc1,59*,/
Cn1c(-c2ccccc2)cc(=O)c2ccccc21,-4,/
O=C(O)C1OC(Oc2cc3oc(-c4ccccc4)cc(=O)c3c(O)c2O)C(O)C(O)C1O (stereo not drawn),53*,/
S=C1NCCNC(=S)NCCOCCOCCOCCN1,/,4
O=C(CCn1c(=O)oc2ccccc21)N1CCN(C(c2ccccc2)c2ccccc2)CC1,-25,4
CCOC(=O)c1sc(Nc2nc3c(OC)cccc3s2)nc1C,-38,74*
SMILES,YopH inh,RmlCD inh 1536
CCc1nc(SCC(=O)O)c(C#N)cc1C,-46,11
CCOC(=O)/C(C#N)=C/c1cn(CCOc2ccc(OC)cc2)c2ccccc12,4,/
CC1CCCC(C)N1C(=O)Cn1cnc2cc([N+](=O)[O-])ccc2c1=O (stereo not drawn),/,9
Cc1ccc(C(=O)N2C(=S)C(c3ccc(F)cc3)=NC23CCN(C)CC3)cc1,77*,-15
CCN(CC)c1ccc(/C=N/NC(=O)OC)c(O)c1,2,/
O=C(COC(=O)c1cc(-c2ccco2)nc2ccccc12)NCc1ccccc1,-26,/
CN(C)/C=N/NC(=O)c1ccccc1,/,-11
Cc1ccc(C)c(S(=O)(=O)Nc2ccc(O)c(Sc3ncn[nH]3)c2)c1,/,-3
O=C1C(Nc2ccccc2)=C/C(=N/S(=O)(=O)c2cccs2)c2ccccc21,-13,5
COc1ccc2c(c1OC)C(=O)N(c1ccc(C)cc1)C2,/,9
O=C(CSc1nncs1)Nc1ccc(Cl)cn1,-26,3
Cn1c2c(c(=O)n(C)c1=O)NC1(N2)C(=O)Nc2ccccc21 (stereo not drawn),/,9
C#CCn1cc(C=C2C(=O)c3ccccc3C2=O)c2ccccc21,51*,25
Cc1oc2c(CN3CCOCC3)c(O)ccc2c(=O)c1-c1ccccc1,-48,66*
Nc1c(NCc2ccccc2F)c(=O)[nH]c(=O)n1Cc1ccccc1,64*,11
CNC(=S)N(Cc1ccc(OC)cc1)C1CC(=O)N(c2ccc(OC)cc2)C1=O (stereo not drawn),-26,/
Cc1nc2c(c(=O)n1CCC1=CCCCC1)c1nc3ccccc3nc1n2/N=C/c1ccccc1,-11,34*
Cc1ccc(C(=O)Nc2cc3ccccc3oc2=O)cc1,/,-7
COc1ccccc1-c1c(C)oc2c(CN3CCN(CCO)CC3)c(O)ccc2c1=O,-37,56*
CCN(CC)c1ccc(C=Nc2cc(C)cc(C)c2)c(O)c1,-28,-12
COCCCn1c(=O)/c(=C\c2ccc(OC(F)F)c(OC)c2)s/c1=C(/C#N)C(=O)NCCOC,/,66*
CNC(=O)COC(=O)c1cc(-c2ccco2)nc2ccccc12,/,37*
Cc1c(Br)cc(C(=O)OC2CCN(C)CC2)c(C)c1C,54*,17
Cc1nc2ccccc2nc1N/N=C/c1ccc(O)cc1,/,3
C#CCn1c(=O)cc(C)c2ccccc21,/,3
SMILES,YopH inh,RmlCD inh 1536
CCN(CC)c1ccc(C=Nc2ccccc2)c(O)c1,52*,/
COCCCn1c(=O)/c(=C\c2ccccc2OC(F)F)s/c1=C(/C#N)C(=O)NC(C)C,-16,-8
Cc1ccc(-n2c(C)cc(C3=NNC(=NC4CC4)SC3)c2C)cc1C,-14,32
Cc1cccc(OCCNC(=O)c2cccc(Oc3ccc(C(F)(F)F)cc3[N+](=O)[O-])c2)c1,-6,/
Cc1nc2ccccc2c(=O)n1NC(=O)c1c(O)c2c(n(CC(C)C)c1=O)CCCC2,84*,44
O=C(CSc1nnc2sc3ccccc3n12)c1ccco1,13,11
COc1cc(CCCN2C(N)=NC[C@@H]2Cc2ccccc2)cc(OC)c1OC,/,7
O=C1c2cccnc2C(=O)N1Cc1ccccc1,-41,2
COc1cccc(/C=C/c2nc3c(cnn3-c3ccccc3)c(=O)[nH]2)c1,/,35*
Cc1ccc(N2C(=O)[C@@H]3[C@H](C2=O)C2c4ccccc4C=CN2[C@@H]3C(=O)c2ccco2)c(C)c1 (stereo partly drawn),95*,/
Cc1ccc2c(c1)N(CC(=O)NCc1cccs1)C(=O)CO2,-28,12
O=C(O)c1ccccc1SCC(=O)N1c2ccccc2Sc2ccccc21,60*,-16
COc1ccc2c(c1)CCc1c(C(=O)N3CCCCCC3)noc1-2,-39,46
Clc1nc(Cl)nc(NCCC2=CCCCC2)n1,/,9
O=C(Nc1ccc(N2CCCC2)c(Cl)c1)c1ccccc1[N+](=O)[O-],-13,/
c1cnc(-c2noc(CN3CCN(C4CCCC4)CC3)n2)cn1,/,-6

# Screens deposited in PubChem by several laboratories.
